# Source: publication PMC8159961, “Exploring protein hotspots by optimized fragment pharmacophores” (Nature Communications, 2021)
# A number with no mark means an inactive call. No rule for the calls is given here.
# Target: 5-HT1A receptor (human, UniProt P08908)
# Test: primary screen, binary call; higher = more effect of the substance
# Set-up: hit call from the mean of at least two separate experiments
# Details: 10 µM
# Protocol: GPCR radioligand binding assays were performed in HEK293 cells with stable expression of human 5-HT1A, 5-HT6, and 5-HT7b receptors (prepared with the use of Lipofectamine 2000). Non-specific binding was defined with 10 µM of 5-HT in 5-HT1AR and 5-HT7R binding experiments, whereas 10 µM of mianserin was used in 5-HT6R assays, respectively. Each compound was tested at 10 µM concentration. Results were expressed as means of at least two separate experiments.
# Chain of 5-HT1A receptor (P08908 whole entry, looked up): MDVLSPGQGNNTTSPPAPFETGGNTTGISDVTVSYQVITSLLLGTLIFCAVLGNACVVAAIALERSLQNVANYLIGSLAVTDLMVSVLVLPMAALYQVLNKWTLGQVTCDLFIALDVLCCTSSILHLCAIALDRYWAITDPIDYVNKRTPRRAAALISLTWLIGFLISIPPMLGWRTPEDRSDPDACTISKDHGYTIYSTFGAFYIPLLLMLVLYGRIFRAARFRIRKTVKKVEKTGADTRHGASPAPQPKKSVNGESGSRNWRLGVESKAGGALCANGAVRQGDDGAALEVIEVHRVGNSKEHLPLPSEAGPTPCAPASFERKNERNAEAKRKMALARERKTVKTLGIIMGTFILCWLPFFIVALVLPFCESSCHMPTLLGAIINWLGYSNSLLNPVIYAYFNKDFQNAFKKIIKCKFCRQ
row,SMILES,5-HT1
1,O=C(O)C1CCCN(C(=O)N2CCCC2)C1 (stereo not shown),0
2,Fc1ccc2c(C3CCNCC3)c[nH]c2c1,1 (active)
3,N#CCCN1CCc2ccccc21,0
4,COc1ccc(CN2CCNCC2)cc1F,0
5,Cc1cc(N)no1,0
6,NC1CCc2ccccc21 (stereo not shown),0
7,N#CC1CCS(=O)(=O)C1 (stereo not shown),0
8,O=C(O)c1cccc(Nc2ncccn2)c1,0
9,O=C(NC1CC1)c1ccccc1O,0
10,Clc1ccc2nnnn2n1,0
11,O=C(CN1CCNCC1)c1ccccc1,0
12,CN(C)c1cc(CN)ccn1,0
13,CS(=O)(=O)c1ccc(N2CCNCC2)cc1,0
14,N#Cc1ccc(C(=O)N2CCOCC2)cc1,0
15,c1ccc2sc(N3CCNCC3)nc2c1,1 (active)
16,CCCN1C(=O)CC(=O)NC1=S,0
17,O=C1NC2(CCCC2)Nc2ccccc21,0
18,NC(c1ccccc1)c1ccccc1,0
19,O=C(O)c1ccc(CN2CCOCC2)cc1,0
20,c1ccc2oc(C3CCCNC3)nc2c1 (stereo not shown),1 (active)

row,SMILES,5-HT1
1,O=C(c1ccccc1)N1CCC(CO)CC1,0
2,Oc1ccc(C2CCNCC2)cc1,0
3,O=C(c1ccccc1F)N1CCNCC1,0
4,CCN(CC)c1cccc(C)c1,0
5,O=C(Nc1ccccc1)C1CC1,0
6,CCn1cnc2ccccc21,0
7,Oc1cnc(-c2ccccc2)nc1,0
8,O=C1CCN(c2ccccn2)CC1,0
9,O=C(O)C1CCN(c2ncccn2)CC1,0
10,O=C(c1ccncc1)N1CCNCC1,0
11,O=C(O)CC1CCC(=O)N1 (stereo not shown),0
12,Cc1ccc(-c2ccc(O)cc2)cc1,0
13,O=C1NC(=O)/C(=C\c2cccs2)N1,0
14,C1=C[C@H]2O[C@@H]1c1ccccc12,0
15,CC1(C)OC(=O)c2cc(Br)c(O)cc2O1,0
16,CC1CCc2sc(C(=O)O)cc2C1 (stereo not shown),0
17,O=c1[nH]c2c(s1)CCC2,0
18,Oc1ccc(-n2cncn2)cc1,0
19,COc1cccc(NC2=NCCCCC2)c1,0
20,c1ccc(-c2ccncc2)cc1,0
